Source: PubChem BioAssay (Tox21)
Records with an inconclusive call do not appear. Activity calls are given as the source filed them. Calls follow the shape of the dose curve; as a rule, active = well fitted curve in the direction sought with a large enough effect in the repeat runs; inconclusive = weak or mixed curves; inactive = no such curve, though single readings can be large; an effect the other way counts as inactive or inconclusive.

Experiment: A CellTox Green Cytotoxicity Assay to monitor cytotoxicity in HEK293 cells - 40 hour (AID 1224871); also: nearly all actives have a fitted effect of over 45% in size; also: potency is read from the fitted curve at half-maximal effect
Conditions: CellTox Green fluorescence; series mostly up to 76.8 µM; cytotoxicity increase: at the top concentration
How it was run: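 Read-out: fluorescence of a cell-impermeant cyanine dye staining DNA of dead cells, proportional to cytotoxicity. HEK293, 600 cells/well with reagent, compound (23 nL DMSO) added after 5 h; reads at 0, 8, 16, 24, 32, 40 h.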
% is scaled to controls: 0 for no effect and ±100 for the full control effect.

Which “cytotoxicity increase” value does the source give for `CCCC(C)C(O)CC` (stereo not drawn) here?
Its value is -0.413% (inactive).

Which “cytotoxicity increase” value does the source give for `CC(=O)Nc1ccc(OCCOCCOc2ccc(NC(C)=O)cc2)cc1` here?
The value was -8.06% [at 35.3 µM] (inactive).

Which “cytotoxicity increase” value does the source give for `CC(C)OC(=O)C(C(=O)OC(C)C)=C1SC=CS1` here?
The value was 12% [at 35.3 µM] (inactive).

With `CN1CCN(C(=O)C2CCCCC2)CC1` as the compound, how does the “cytotoxicity increase” value read?
The value was -2.62% [at 35.3 µM] (inactive).

Which “cytotoxicity increase” value does the source give for `C=CCCCCCCCCOC(C)=O` here?
Its value is 7.36% (inactive).

With `CC(=O)c1ccc2ccc3ccccc3c2c1` as the compound, how does the “cytotoxicity increase” value read?
Its value is -13% (inactive).

With `CN(C)CCCN(C)C` as the compound, how does the cytotoxicity increase read?
The cytotoxicity increase was -1.24% [at 6.97 µM] (inactive).

With `CCCCCCCC(=O)N(C)C` as the compound, how does the “cytotoxicity increase” value read?
The value was -0.698% (inactive).

Which Potency does the source give for `CC(=O)c1c(C)cc(C(C)(C)C)cc1C` here?
The Potency was 24.5 µM (active).

With `C=CC(C)(CCC=C(C)C)OC(=O)C(C)C` (stereo not drawn) as the compound, how does the “cytotoxicity increase” value read?
The value was -10.5% (inactive).

Which “cytotoxicity increase” value does the source give for `CCOC(=O)COc1ccc2c(C)c(CCN(CC)CC)c(=O)oc2c1Cl` here?
Its value is -14.4% [at 35.3 µM] (inactive).

For `O=C(OOC(=O)c1ccccc1)c1ccccc1`, which “cytotoxicity increase” value is on record?
The value was 13.4% [at 35.3 µM] (inactive).

With `COc1ccc(Cl)cc1C` as the compound, how does the “cytotoxicity increase” value read?
The value was -6.54% (inactive).

With `Clc1ccc2c(c1)Nc1ccccc1S2` as the compound, how does the “cytotoxicity increase” value read?
Its value is -1.95% [at 35.3 µM] (inactive).

Which “cytotoxicity increase” value does the source give for `CCN(CC)CC(=O)Oc1ccc(NC(C)=O)cc1` here?
The value was -1.2% [at 35.3 µM] (inactive).

With `N[C@H]1C(O)O[C@H](CO)[C@@H](O)[C@@H]1O` (stereo partly drawn) as the compound, how does the “cytotoxicity increase” value read?
Its value is -2.36% [at 35.3 µM] (inactive).

With `O=C1Nc2ccccc2C1=O` as the compound, how does the “cytotoxicity increase” value read?
The value was 16.1% (inactive).

Which “cytotoxicity increase” value does the source give for `CN(C)c1ccncc1` here?
Its value is -9.15% (inactive).

For `CN(C)CCc1c[nH]c2ccc(C[C@H]3COC(=O)N3)cc12`, which “cytotoxicity increase” value is on record?
The value was 10.8% [at 35.3 µM] (inactive).

With `Cc1nnc(C(=O)NC(C)(C)c2nc(C(=O)NCc3ccc(F)cc3)c(O)c(=O)n2C)o1` as the compound, how does the “cytotoxicity increase” value read?
Its value is 20.7% [at 35.3 µM] (inactive).

Which “cytotoxicity increase” value does the source give for `COC(=O)c1c(C)cc(O)c(C)c1O` here?
The value was 6.2% (inactive).

For `C[C@@H](CN1CC(=O)NC(=O)C1)N1CC(=O)NC(=O)C1`, which “cytotoxicity increase” value is on record?
Its value is -0.586% [at 35.3 µM] (inactive).

For `CCOC(=O)[C@H](CCc1ccccc1)N[C@H]1CS[C@H](c2cccs2)CN(CC(=O)O)C1=O`, which “cytotoxicity increase” value is on record?
Its value is 0.0234% [at 35.3 µM] (inactive).

Which “cytotoxicity increase” value does the source give for `N=C(N)N` here?
The value was 21.2% [at 35.3 µM] (inactive).

For `C=CCON/C(CCC)=C1\C(=O)CC(C)(C)C(C(=O)OC)=C1O`, which “cytotoxicity increase” value is on record?
Its value is 3.01% (inactive).

Which “cytotoxicity increase” value does the source give for `CCCCC(CC)COC(=O)CC#N` (stereo not drawn) here?
The value was -2.14% (inactive).

Which “cytotoxicity increase” value does the source give for `CC/C=C\CCCCCCCCCCOC(C)=O` here?
Its value is 1.01% (inactive).

Which “cytotoxicity increase” value does the source give for `O=P(O)(O)C(O)(Cc1cccnc1)P(=O)(O)O` here?
Its value is -17.4% [at 35.3 µM] (inactive).

For `CCN1CCN(C(=O)N[C@@H](C(=O)N[C@@H]2C(=O)N3[C@@H]2SC(C)(C)[C@H]3C(=O)O)c2ccccc2)C(=O)C1=O`, which “cytotoxicity increase” value is on record?
The value was -7.72% [at 35.3 µM] (inactive).

With `COc1cc(C(=O)NC2CCCNC2)cc(OC)c1OC` (stereo not drawn) as the compound, how does the “cytotoxicity increase” value read?
The value was -5.42% [at 35.3 µM] (inactive).

With `COc1cc2nc(N3CCN(C(=O)C4CCCO4)CC3)nc(N)c2cc1OC` (stereo not drawn) as the compound, how does the “cytotoxicity increase” value read?
The value was -13.5% [at 35.3 µM] (inactive).

Experiment: qHTS RealTime-Glo MT Cell Viability Assay in HEK293 cells - 16 hour (AID 1224872); also: top concentration of the series differs between compounds; nearly all actives have a fitted effect of over 50% in size
Conditions: RealTime-Glo luminescence; series mostly up to 76.8 µM; activity change, negative = cytotoxicity: at the top concentration
How it was run: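 Quantitative high-throughput screen of the Tox21 10K library in HEK293: cells and RealTime-Glo reagents plated together, compound added at 5 h, luminescence monitored through 40 h at 37 C.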

With `CCCC(C)C(O)CC` (stereo not drawn) as the compound, how does the “activity change, negative = cytotoxicity” value read?
Its value is 10.9% (inactive).

Which “activity change, negative = cytotoxicity” value does the source give for `CC(=O)Nc1ccc(OCCOCCOc2ccc(NC(C)=O)cc2)cc1` here?
The value was -0.16% [at 35.3 µM] (inactive).

With `COC(=O)N/N=C/c1c[n+]([O-])c2ccccc2[n+]1[O-]` as the compound, how does the “activity change, negative = cytotoxicity” value read?
Its value is 6.86% [at 35.3 µM] (inactive).

For `CN1CCN(C(=O)C2CCCCC2)CC1`, which “activity change, negative = cytotoxicity” value is on record?
The value was -1.09% [at 35.3 µM] (inactive).

For `C=CCCCCCCCCOC(C)=O`, which “activity change, negative = cytotoxicity” value is on record?
Its value is 0.133% (inactive).

With `CN(C)CCCN(C)C` as the compound, how does the activity change, negative = cytotoxicity read?
Its activity change, negative = cytotoxicity is -4.3% [at 6.97 µM] (inactive).

For `CCCCCCCC(=O)N(C)C`, which “activity change, negative = cytotoxicity” value is on record?
The value was -0.991% (inactive).

With `C=CC(C)(CCC=C(C)C)OC(=O)C(C)C` (stereo not drawn) as the compound, how does the “activity change, negative = cytotoxicity” value read?
Its value is 3.11% (inactive).

For `Clc1ccc2c(c1)Nc1ccccc1S2`, which “activity change, negative = cytotoxicity” value is on record?
Its value is -28% [at 35.3 µM] (inactive).

With `CN(C)c1ccncc1` as the compound, how does the “activity change, negative = cytotoxicity” value read?
Its value is -9.28% (inactive).

Which “activity change, negative = cytotoxicity” value does the source give for `CN(C)CCc1c[nH]c2ccc(C[C@H]3COC(=O)N3)cc12` here?
Its value is 2.31% [at 35.3 µM] (inactive).

With `Cc1nnc(C(=O)NC(C)(C)c2nc(C(=O)NCc3ccc(F)cc3)c(O)c(=O)n2C)o1` as the compound, how does the “activity change, negative = cytotoxicity” value read?
The value was 13.1% [at 35.3 µM] (inactive).

With `CCCCS` as the compound, how does the “activity change, negative = cytotoxicity” value read?
Its value is 5.64% (inactive).

Which “activity change, negative = cytotoxicity” value does the source give for `C[C@@H](CN1CC(=O)NC(=O)C1)N1CC(=O)NC(=O)C1` here?
The value was -8.03% [at 35.3 µM] (inactive).

With `CCOC(=O)[C@H](CCc1ccccc1)N[C@H]1CS[C@H](c2cccs2)CN(CC(=O)O)C1=O` as the compound, how does the “activity change, negative = cytotoxicity” value read?
Its value is 1.99% [at 35.3 µM] (inactive).

For `CCCCOCCCC`, which “activity change, negative = cytotoxicity” value is on record?
The value was 7.93% (inactive).

For `N=C(N)N`, which “activity change, negative = cytotoxicity” value is on record?
Its value is 3.84% [at 35.3 µM] (inactive).

With `CCCC(=O)C(CC)Sc1ccoc1C` (stereo not drawn) as the compound, how does the “activity change, negative = cytotoxicity” value read?
Its value is -4.55% (inactive).

For `C=CCON/C(CCC)=C1\C(=O)CC(C)(C)C(C(=O)OC)=C1O`, which “activity change, negative = cytotoxicity” value is on record?
Its value is 16.1% (inactive).

Which “activity change, negative = cytotoxicity” value does the source give for `CCCCC(CC)COC(=O)CC#N` (stereo not drawn) here?
The value was 3.07% (inactive).

With `CC/C=C\CCCCCCCCCCOC(C)=O` as the compound, how does the “activity change, negative = cytotoxicity” value read?
Its value is 7.89% (inactive).

Which “activity change, negative = cytotoxicity” value does the source give for `Cc1ccc(OC(=O)CC(C)C)cc1` here?
The value was -0.478% (inactive).

For `O=P(O)(O)C(O)(Cc1cccnc1)P(=O)(O)O`, which “activity change, negative = cytotoxicity” value is on record?
The value was -0.904% [at 35.3 µM] (inactive).

Which “activity change, negative = cytotoxicity” value does the source give for `CCN1CCN(C(=O)N[C@@H](C(=O)N[C@@H]2C(=O)N3[C@@H]2SC(C)(C)[C@H]3C(=O)O)c2ccccc2)C(=O)C1=O` here?
The value was 2.55% [at 35.3 µM] (inactive).

With `COc1cc(C(=O)NC2CCCNC2)cc(OC)c1OC` (stereo not drawn) as the compound, how does the “activity change, negative = cytotoxicity” value read?
Its value is 3.63% [at 35.3 µM] (inactive).

With `COc1cc2nc(N3CCN(C(=O)C4CCCO4)CC3)nc(N)c2cc1OC` (stereo not drawn) as the compound, how does the “activity change, negative = cytotoxicity” value read?
Its value is 0.531% [at 35.3 µM] (inactive).

With `CC(C)C[P+](C)(CC(C)C)CC(C)C` as the compound, how does the “activity change, negative = cytotoxicity” value read?
The value was 0.101% (inactive).

Experiment: qHTS RealTime-Glo MT Cell Viability Assay in HepG2 cells - 8 hour (AID 1224873); also: nearly all actives have a fitted effect of over 55% in size
Conditions: RealTime-Glo luminescence; series mostly up to 76.8 µM; viability change, negative = cytotoxic: at the top concentration
How it was run: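 HepG2 cells mixed with RealTime-Glo MT reagents (NanoLuc plus cell-permeant prosubstrate) were seeded at 600 cells/well, incubated 5 h at 37 C/5% CO2, then pinned with compounds in DMSO; nonlytic luminescence tracked viability during 40 h treatment.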

Which “viability change, negative = cytotoxic” value does the source give for `CC(C)OC(=O)C(C(=O)OC(C)C)=C1SC=CS1` here?
Its value is -12.1% [at 35.3 µM] (inactive).

Which “viability change, negative = cytotoxic” value does the source give for `COC(=O)N/N=C/c1c[n+]([O-])c2ccccc2[n+]1[O-]` here?
The value was 3.55% [at 35.3 µM] (inactive).

With `CC(=O)c1ccc2ccc3ccccc3c2c1` as the compound, how does the “viability change, negative = cytotoxic” value read?
The value was -10.6% (inactive).

For `CC(=O)c1c(C)cc(C(C)(C)C)cc1C`, which “viability change, negative = cytotoxic” value is on record?
The value was -14.9% (inactive).

Which “viability change, negative = cytotoxic” value does the source give for `CCOC(=O)COc1ccc2c(C)c(CCN(CC)CC)c(=O)oc2c1Cl` here?
The value was 0.0304% [at 35.3 µM] (inactive).

For `O=C(OOC(=O)c1ccccc1)c1ccccc1`, which “viability change, negative = cytotoxic” value is on record?
Its value is 1.82% [at 35.3 µM] (inactive).

For `COc1ccc(Cl)cc1C`, which “viability change, negative = cytotoxic” value is on record?
Its value is 1.79% (inactive).

Which “viability change, negative = cytotoxic” value does the source give for `N[C@H]1C(O)O[C@H](CO)[C@@H](O)[C@@H]1O` (stereo partly drawn) here?
Its value is 1.18% [at 35.3 µM] (inactive).

For `COC(=O)c1c(C)cc(O)c(C)c1O`, which “viability change, negative = cytotoxic” value is on record?
The value was 2.93% (inactive).

Which “viability change, negative = cytotoxic” value does the source give for `CCCCS` here?
The value was 1.71% (inactive).

Which “viability change, negative = cytotoxic” value does the source give for `CCCCOCCCC` here?
The value was 0.835% (inactive).

With `N=C(N)N` as the compound, how does the “viability change, negative = cytotoxic” value read?
The value was 0.294% [at 35.3 µM] (inactive).

Which “viability change, negative = cytotoxic” value does the source give for `CC/C=C\CCOC(=O)c1ccccc1` here?
Its value is -14.4% (inactive).

With `Cc1ccc(OC(=O)CC(C)C)cc1` as the compound, how does the “viability change, negative = cytotoxic” value read?
Its value is 0.75% (inactive).

Which “viability change, negative = cytotoxic” value does the source give for `CC(C)C[P+](C)(CC(C)C)CC(C)C` here?
Its value is -3.01% (inactive).
